Experimental data: ChEMBL document CHEMBL3988442, “University of Dundee, Small-Polar-MMV Screening Library” (2021)
For part of these data: Measured potencies and affinities stand elsewhere.

Experiments:
Design in all cases: scale not given: direction of the effect not stated beside the values
[1] = molecular target: Protein translocase subunit SecA (Escherichia coli (strain K12)) (UniProt P10408); experiment: Assay to Identify E. coli SecA ATPase Inhibitors; format: functional; conditions: 30 µM
[2] = molecular target: T1, Ubiquitin-activating enzyme e1, putative (Leishmania donovani (strain BPK282A1)) (UniProt E9BSI1); experiment: Leishmania donovani Ubiquitin Activating Enzyme (LdE1); format: functional; conditions: 30 µM
T1 sequence (whole entry): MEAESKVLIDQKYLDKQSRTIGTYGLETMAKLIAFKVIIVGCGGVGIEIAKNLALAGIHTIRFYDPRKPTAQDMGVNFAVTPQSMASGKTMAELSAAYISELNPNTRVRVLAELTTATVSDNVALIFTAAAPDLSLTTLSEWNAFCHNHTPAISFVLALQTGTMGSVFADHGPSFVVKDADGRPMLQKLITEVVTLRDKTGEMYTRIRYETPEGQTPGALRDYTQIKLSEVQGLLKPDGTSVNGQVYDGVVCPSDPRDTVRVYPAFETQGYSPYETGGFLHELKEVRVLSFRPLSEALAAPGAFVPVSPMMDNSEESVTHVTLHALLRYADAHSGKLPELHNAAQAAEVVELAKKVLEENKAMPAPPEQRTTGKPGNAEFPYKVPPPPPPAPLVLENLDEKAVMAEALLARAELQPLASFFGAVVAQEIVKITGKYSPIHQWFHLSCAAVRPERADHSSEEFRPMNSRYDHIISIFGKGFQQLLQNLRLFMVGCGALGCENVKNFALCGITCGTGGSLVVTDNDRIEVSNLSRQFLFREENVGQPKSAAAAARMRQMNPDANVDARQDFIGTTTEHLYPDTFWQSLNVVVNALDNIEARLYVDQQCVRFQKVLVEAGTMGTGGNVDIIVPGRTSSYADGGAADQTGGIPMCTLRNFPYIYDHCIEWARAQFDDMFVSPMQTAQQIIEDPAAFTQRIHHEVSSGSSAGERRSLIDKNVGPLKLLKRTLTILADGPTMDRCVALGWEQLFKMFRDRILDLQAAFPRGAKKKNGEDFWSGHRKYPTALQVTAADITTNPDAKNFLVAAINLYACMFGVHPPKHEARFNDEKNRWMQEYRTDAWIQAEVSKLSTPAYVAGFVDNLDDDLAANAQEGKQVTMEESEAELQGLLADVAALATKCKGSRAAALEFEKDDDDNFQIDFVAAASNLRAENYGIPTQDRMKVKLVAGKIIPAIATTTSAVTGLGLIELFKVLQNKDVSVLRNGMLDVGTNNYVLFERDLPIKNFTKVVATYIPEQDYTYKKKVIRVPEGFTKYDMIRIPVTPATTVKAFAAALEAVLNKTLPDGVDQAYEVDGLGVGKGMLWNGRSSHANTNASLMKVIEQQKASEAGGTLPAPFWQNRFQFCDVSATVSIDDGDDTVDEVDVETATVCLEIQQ

[3] = molecular target: T2, Aspartate--tRNA(Asp/Asn) ligase (Mycobacterium tuberculosis (strain ATCC 25618 / H37Rv)) (UniProt P9WFW3); experiment: Assay for Asp RNA synthetase-1 from Mycobacterium tuberculosis; format: functional; conditions: 30 µM; also: in the data most compounds retested in dose-response had high values
T2 sequence (whole entry): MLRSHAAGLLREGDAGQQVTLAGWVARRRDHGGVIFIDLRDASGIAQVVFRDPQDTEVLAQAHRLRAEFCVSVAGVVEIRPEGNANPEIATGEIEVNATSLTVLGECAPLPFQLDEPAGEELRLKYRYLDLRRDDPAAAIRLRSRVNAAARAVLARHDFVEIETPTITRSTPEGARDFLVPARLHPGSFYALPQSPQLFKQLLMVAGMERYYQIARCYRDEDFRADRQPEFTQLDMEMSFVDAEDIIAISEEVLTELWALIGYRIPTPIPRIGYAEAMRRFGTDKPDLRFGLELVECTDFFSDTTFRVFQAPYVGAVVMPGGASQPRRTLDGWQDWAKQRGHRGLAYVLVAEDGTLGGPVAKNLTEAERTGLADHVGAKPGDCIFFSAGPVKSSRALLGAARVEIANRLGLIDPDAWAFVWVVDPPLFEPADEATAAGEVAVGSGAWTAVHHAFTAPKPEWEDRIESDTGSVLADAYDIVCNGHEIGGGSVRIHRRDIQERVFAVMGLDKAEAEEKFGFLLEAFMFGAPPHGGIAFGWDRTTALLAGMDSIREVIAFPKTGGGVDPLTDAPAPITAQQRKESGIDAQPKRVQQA

[4] = molecular target: AMP-activated protein kinase, AMPK (Homo sapiens) (UniProt P54646+O43741+P54619+Q9UGJ0+Q9Y478+Q13131+Q9UGI9); experiment: AMP-dependent Kinase enzyme assay. An in vitro enzyme assay that detects ADP turnover that is directly proportional to AMPK activity. This uses naive AMPK that is activated during the assay with MK-8722; format: functional; conditions: 30 µM
[5] = molecular target: Sialic acid-binding Ig-like lectin 9 (Homo sapiens) (UniProt Q9Y336); experiment: Hs-Siglec9 ALPHAscreen SOP 20170721; conditions: 10 µM
Trypanosoma cruzi = experiment: Trypanosoma cruzi phosphomannomutase and mannose-1-phosphate guanylyltransferase assay; format: functional; conditions: 10 µM
[6] = molecular target: T3, Arginase-2, mitochondrial (Homo sapiens) (UniProt P78540); experiment: in vitro enzyme assay to detect the production of urea directly proportional to the activity of Arginase II; format: functional; conditions: 33.3 µM; also: in the data most compounds retested in dose-response had high values
T3 sequence (whole entry): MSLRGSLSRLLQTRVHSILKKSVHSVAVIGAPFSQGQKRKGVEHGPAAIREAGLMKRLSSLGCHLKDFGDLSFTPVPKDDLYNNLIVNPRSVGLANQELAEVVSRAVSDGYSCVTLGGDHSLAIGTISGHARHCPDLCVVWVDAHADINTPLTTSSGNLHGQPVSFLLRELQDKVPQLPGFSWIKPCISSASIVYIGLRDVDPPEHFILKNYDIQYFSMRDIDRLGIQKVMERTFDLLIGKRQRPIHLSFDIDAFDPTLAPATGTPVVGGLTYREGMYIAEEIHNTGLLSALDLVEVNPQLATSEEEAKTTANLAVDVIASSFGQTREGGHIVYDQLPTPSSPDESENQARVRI

[7] = molecular target: T4, Proteasome subunit beta (Trypanosoma cruzi) (UniProt O96673); experiment: Trypanosoma cruzi proteasome chymotrypsin-like activity (TcProtChymo) assay.; also: in the data most compounds retested in dose-response had high values; format: functional; conditions: 9.37 µM
T4 sequence (whole entry): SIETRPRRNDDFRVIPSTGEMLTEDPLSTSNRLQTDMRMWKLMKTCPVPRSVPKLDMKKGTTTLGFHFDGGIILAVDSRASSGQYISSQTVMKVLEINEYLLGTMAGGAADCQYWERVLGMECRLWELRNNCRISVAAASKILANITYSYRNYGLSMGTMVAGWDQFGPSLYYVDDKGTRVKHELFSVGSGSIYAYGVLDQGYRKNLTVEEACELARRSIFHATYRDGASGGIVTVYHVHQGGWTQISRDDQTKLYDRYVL

Homo sapiens = organism: Homo sapiens; experiment: To identify inhibition of the IFN signalling (Jak-Stat) pathway via expression of an eGFP reporter gene under the control of an IFN-stimulated response element (ISRE) containing MxA promoter.; format: functional; conditions: 30 µM
[8] = molecular target: Shiga toxin 2 (Escherichia coli O157:H7) (UniProt P09385+P09386); experiment: E. coli 0.157:H7 Shiga Toxin SOP - stx2 screening assay; format: functional; conditions: 30 µM
[9] = molecular target: T5, Tyrosyl-tRNA synthetase, putative (Trypanosoma cruzi (strain CL Brener)) (UniProt Q4DSP6); experiment: Trypanosoma cruzi tyrosyl tRNA synthetase (TcYRS) _High Tyrosine SOP; format: functional; conditions: 30 µM; also: in the data most compounds retested in dose-response had high values
T5 sequence (whole entry): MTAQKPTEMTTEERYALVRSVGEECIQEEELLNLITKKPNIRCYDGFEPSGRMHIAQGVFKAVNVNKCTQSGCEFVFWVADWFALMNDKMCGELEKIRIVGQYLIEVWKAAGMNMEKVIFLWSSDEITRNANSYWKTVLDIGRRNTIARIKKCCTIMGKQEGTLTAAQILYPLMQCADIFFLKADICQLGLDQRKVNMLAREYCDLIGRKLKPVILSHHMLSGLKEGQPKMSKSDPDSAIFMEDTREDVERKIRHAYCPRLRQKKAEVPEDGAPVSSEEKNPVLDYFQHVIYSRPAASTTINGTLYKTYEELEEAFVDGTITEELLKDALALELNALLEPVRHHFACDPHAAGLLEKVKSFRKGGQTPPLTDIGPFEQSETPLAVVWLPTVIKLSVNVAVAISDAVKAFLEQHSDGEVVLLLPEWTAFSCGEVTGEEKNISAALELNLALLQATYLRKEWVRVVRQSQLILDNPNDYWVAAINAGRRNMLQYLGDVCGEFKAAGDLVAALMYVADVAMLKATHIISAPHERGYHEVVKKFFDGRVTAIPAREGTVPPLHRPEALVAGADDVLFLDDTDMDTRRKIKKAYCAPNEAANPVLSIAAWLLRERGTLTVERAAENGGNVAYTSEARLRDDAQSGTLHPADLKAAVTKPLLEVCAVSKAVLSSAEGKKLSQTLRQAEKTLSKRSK

[10] = molecular target: T5, Tyrosyl-tRNA synthetase, putative (Trypanosoma cruzi (strain CL Brener)); experiment: Trypanosoma cruzi tyrosyl tRNA synthetase (TcYRS) SOP; format: functional; conditions: 30 µM
[11] = molecular target: Chromo domain-containing protein 1 (Saccharomyces cerevisiae (strain ATCC 204508 / S288c) (Baker's yeast)) (UniProt P32657); experiment: ScCHD-1 Enzyme Inhibition Assay; format: functional; conditions: 30 µM; also: in the data most compounds retested in dose-response had high values
Sequence of Chromo domain-containing protein 1 (Saccharomyces cerevisiae (strain ATCC 204508 / S288c) (Baker's yeast)) (P32657 whole entry, the tested form may be a part): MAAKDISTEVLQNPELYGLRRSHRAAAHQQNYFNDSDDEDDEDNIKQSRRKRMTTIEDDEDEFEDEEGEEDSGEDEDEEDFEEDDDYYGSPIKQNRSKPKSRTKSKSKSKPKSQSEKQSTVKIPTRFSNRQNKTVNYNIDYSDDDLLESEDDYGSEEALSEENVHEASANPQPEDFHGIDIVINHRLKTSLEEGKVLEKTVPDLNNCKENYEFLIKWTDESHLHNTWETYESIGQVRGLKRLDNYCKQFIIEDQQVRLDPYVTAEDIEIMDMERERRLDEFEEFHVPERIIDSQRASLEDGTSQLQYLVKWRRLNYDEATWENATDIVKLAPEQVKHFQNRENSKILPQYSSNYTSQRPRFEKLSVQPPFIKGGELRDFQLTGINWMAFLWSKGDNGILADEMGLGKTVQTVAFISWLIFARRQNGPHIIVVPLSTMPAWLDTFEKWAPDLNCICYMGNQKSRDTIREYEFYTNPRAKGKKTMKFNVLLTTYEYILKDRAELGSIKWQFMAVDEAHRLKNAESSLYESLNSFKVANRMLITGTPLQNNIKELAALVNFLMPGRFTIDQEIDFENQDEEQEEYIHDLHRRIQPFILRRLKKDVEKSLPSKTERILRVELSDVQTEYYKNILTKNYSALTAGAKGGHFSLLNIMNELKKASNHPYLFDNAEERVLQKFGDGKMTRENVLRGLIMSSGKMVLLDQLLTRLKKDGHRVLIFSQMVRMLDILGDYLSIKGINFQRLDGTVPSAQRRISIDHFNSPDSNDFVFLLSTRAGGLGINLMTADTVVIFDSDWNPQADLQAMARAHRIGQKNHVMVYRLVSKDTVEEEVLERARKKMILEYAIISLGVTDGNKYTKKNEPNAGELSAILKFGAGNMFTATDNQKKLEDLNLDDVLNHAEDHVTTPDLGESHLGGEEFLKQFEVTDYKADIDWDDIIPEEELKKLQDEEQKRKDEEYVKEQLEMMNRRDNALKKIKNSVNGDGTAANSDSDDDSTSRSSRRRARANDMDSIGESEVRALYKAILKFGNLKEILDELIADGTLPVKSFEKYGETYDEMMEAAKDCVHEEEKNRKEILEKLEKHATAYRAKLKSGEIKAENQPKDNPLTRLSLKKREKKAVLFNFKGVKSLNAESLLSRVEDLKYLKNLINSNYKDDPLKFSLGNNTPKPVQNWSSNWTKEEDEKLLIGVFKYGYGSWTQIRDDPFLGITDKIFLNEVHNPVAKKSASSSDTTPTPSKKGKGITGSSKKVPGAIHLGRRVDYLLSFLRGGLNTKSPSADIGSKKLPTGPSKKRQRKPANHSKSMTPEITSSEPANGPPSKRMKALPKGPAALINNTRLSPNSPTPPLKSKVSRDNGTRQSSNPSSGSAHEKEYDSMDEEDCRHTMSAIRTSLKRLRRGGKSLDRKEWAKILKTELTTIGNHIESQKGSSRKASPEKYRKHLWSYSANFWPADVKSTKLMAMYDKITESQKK

Sequence of Protein translocase subunit SecA (Escherichia coli (strain K12)) (P10408 whole entry): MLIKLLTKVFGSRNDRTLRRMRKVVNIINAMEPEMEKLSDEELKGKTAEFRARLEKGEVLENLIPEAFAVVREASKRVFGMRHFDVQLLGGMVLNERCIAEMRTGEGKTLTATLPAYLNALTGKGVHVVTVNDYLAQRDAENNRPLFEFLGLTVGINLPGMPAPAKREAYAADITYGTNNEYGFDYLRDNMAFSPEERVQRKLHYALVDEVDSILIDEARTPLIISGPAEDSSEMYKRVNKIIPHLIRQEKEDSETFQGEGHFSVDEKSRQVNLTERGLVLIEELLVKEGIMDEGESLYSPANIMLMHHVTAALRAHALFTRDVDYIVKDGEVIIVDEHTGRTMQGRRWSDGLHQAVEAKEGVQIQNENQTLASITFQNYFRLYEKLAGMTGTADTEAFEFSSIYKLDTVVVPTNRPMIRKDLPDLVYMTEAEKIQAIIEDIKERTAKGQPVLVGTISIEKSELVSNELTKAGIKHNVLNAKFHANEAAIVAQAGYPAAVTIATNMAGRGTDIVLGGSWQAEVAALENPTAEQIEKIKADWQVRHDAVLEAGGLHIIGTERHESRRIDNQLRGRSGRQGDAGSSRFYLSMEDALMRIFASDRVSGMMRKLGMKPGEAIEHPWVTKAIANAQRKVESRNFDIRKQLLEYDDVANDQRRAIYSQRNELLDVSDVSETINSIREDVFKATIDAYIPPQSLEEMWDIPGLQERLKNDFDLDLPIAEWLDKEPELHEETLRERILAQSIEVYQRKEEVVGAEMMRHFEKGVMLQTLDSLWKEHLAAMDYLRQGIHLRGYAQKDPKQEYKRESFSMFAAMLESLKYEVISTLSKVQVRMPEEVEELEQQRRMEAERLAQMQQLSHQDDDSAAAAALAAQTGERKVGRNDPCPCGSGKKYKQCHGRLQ
Sequence of Sialic acid-binding Ig-like lectin 9 (Homo sapiens) (Q9Y336 whole entry): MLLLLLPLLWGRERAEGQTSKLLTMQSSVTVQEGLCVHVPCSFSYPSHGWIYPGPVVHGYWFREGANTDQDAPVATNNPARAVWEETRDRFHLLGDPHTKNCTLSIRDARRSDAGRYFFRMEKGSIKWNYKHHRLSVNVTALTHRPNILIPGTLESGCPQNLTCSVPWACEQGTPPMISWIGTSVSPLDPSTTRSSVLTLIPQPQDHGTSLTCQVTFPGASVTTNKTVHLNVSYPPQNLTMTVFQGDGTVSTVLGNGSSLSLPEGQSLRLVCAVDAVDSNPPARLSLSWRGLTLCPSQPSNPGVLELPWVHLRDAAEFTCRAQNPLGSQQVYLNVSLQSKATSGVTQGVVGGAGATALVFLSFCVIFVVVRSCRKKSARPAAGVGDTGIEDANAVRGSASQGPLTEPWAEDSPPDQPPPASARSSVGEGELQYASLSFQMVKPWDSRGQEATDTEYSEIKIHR

Compound	Percent Effect [1] [%]	Percent Effect [2] [%]	Percent Effect [3] [%]	Percent Effect [4] [%]	Percent Effect [5] [%]	Percent Effect (Trypanosoma cruzi) [%]	Percent Effect [6] [%]	Percent Effect [7] [%]	Percent Effect (Homo sapiens) [%]	Percent Effect [8] [%]	Percent Effect [9] [%]	Percent Effect [10] [%]	Percent Effect [11] [%]
Cc1c(CC(=O)N2CCN(CC(F)(F)F)CC2)nnn1-c1ccccc1	-3.34	10.4	12.8	-2.43	2.86	-2.65	2.76	10.8	11.9	-45.5	4.3	8.64	-1.92
CC(C)N1CCOCC2(CN(Cc3ccccn3)CCO2)C1 (configuration not stated)	-1.27	10.4	5.23	2.61	-0.373	-2.86	5.81	3.65	5.84	-12.2	6.35	3.85	-3.65
Cc1cc(CN2CC[C@H]3C[C@H](c4nccs4)O[C@@H]3C2)no1	2.63	-2.7	-1.08	5.99	4.06	-1.47	0.319	12.9	-4.4	3.88	0	0	7.66
CCN1CCC(c2cncc(N(C)C)n2)CC1	-1.04	13.3	-2.49	1.31	-3.05	-2.76	-3.96	13.5	6.71	-7.25	3.19	11.5	-4.48
c1cncc(CO[C@H]2CO[C@@]3(CCN(Cc4ccoc4)C3)C2)c1	-2.55	-1.33	-2.79	7.6	8.75	-4.32	-6.16	12.6	2.27	-19.8	2.12	-2.56	1.04
CC[C@H](N)Cn1nc(-c2cccs2)oc1=O	-1.83	9.46	7.37	12	-5.1	-1.98	-1.62	16.7	2.87	5.59	1.07	3.9	-13.2
Cc1cccc(CN2CC[C@@H]3[C@@H]2CCN3C(=O)c2ccno2)n1	-0.832	-2.7	3.7	-8.15	-3.73	6.84	-1.67	12.1	-11.7	-15.7	-13.9	1.22	94
O=C(COc1cccc(F)c1)N1C[C@@H](O)[C@H](N2CCCC2)C1	0.584	4.05	-0.878	10.1	2.64	4.94	0.696	7.33	-0.848	-11.4	0	-3.9	-18.1
Cc1cccc(CO[C@@H]2CC[C@H]3[C@H]2OCCN3Cc2ccsc2)n1	-6.22	21.3	0.204	-3.76	1.99	4.44	-38.9	13.3	20.3	-20.4	3.12	15	-6.6
